Bioassay records (PubChem BioAssay)
Pf apPOL inh = Pf-apPOL DNA polymerase inhibition; inhibition, % at 10 µM; Recombinant Pf-apPOL, molecular beacon fluorescence, 1.5 h; hit rate 0.25% among 210,000
mHTT CaM bind = mHTT-calmodulin interaction abrogation | AlphaScreen His-mHTT/GST-CaM binding, luminescence | P42858 | hit rate 3.6% among 190,000 | inhibition, % at 15 µM
Numbers stand for hits; 0 = inactive; - = no result given. The sample as a whole holds a higher share of hits than the screen did. Cut-off read from the data, not from the text of the source: active = inhibition above about 50%; inactive = the rest.

SMILES	Pf apPOL inh	mHTT CaM bind
C=CCNC(=O)c1ncn(-c2ccccc2C)n1	0	0
CCOc1ccc(N2CC(c3nnc(NC(=O)Cc4ccccc4C)o3)CC2=O)cc1 (stereo unspecified)	0	0
COc1ccc(-n2nnnc2CNC(=O)c2ccccc2SC(F)F)cc1	0	0
CC(=O)N1CC(C(=O)N2CCSCC2)CCC1c1ccc(F)c(C)c1 (stereo unspecified)	0	0
COc1ccccc1NC(=O)c1ccccc1[N+](=O)[O-]	0	0
Cc1ccc(C2=NC3(CCN(C)CC3)NC(c3cc(Br)ccc3O)C2)cc1 (stereo unspecified)	0	0
CCSc1nnc(NC(=O)c2nnn(-c3nc4c(s3)CCCC4)c2C)s1	0	0
Cn1cc(C(=O)NCCn2nc(-c3ccco3)ccc2=O)nn1	0	0
CCC(C)(C)C(=O)N1CCCC(c2nc(CCNC(C)=O)cs2)C1 (stereo unspecified)	0	0
O=C(Nc1ccc([N+](=O)[O-])cc1O)C1C2CC/C=C\CCC21 (stereo unspecified)	93	0
O=C(CN1C(=O)/C(=C/c2ccc(C(F)(F)F)cc2)Sc2ccccc21)N1CCCC1	0	0
Cc1nc(N)sc1-c1csc(Nc2cccc(C(=O)O)c2)n1	0	0
Cc1cccc(NC(=O)NCCC2CCN(S(=O)(=O)c3ccc(F)cc3)CC2)c1	0	0
Cc1ccccc1N=C1Nc2cc(Cl)c(Cl)cc2N[C@]12C[C@H]1CCCC(=O)N3CC[C@@H](C2)[C@@H]13	0	86
Cc1noc(C2(NC(=O)c3ccccn3)CCCCC2)n1	0	0
CCCc1cc(C2CCCN2Cc2ccc(OCC)c(OC)c2)no1 (stereo unspecified)	0	0
O=C(NCCNc1ccc(Nc2ccncc2)nn1)c1cccs1	0	0
CCOc1ccc(C2NC(=O)c3c(sc4c3CCN(C)C4)N2)c(O)c1 (stereo unspecified)	0	0
CNC(=O)c1ccc(Nc2nnc(-c3ccc(O)cc3)c3ccccc23)cc1	0	0
Cc1cccc(-c2noc(C3CCCN3C(=O)Cc3cccc(Cl)c3)n2)c1 (stereo unspecified)	0	79.4
CC1CCCN(C(=O)c2cc3c(n2C)CCN(Cc2ccccc2)C3)C1 (stereo unspecified)	0	69
Cc1nc2c(-c3ccc(Cl)cc3)c(C)nn2c(N)c1-c1ccccc1	0	0
Cc1c(C(c2ccco2)c2c(C)n(C)n(-c3ccccc3)c2=O)c(=O)n(-c2ccccc2)n1C	0	0
O=C(CN1C(=O)/C(=C/c2ccccc2F)Sc2ccccc21)N1CCCCC1	0	0
O=C(CCC(=O)N1CCN(Cc2csc(-c3ccccc3)n2)CC1)c1ccccc1	0	0
SMILES	Pf apPOL inh	mHTT CaM bind
O=S(=O)(Nc1nccs1)c1ccc(N=Cc2ccccc2O)cc1	0	0
COc1ccccc1CNC(=O)c1nc(-c2ccc(C)cc2)n2c1CCCCC2	0	61
CCCCN(C)C(=O)CCC1CCN(c2cc(NCC)ncn2)CC1	0	0
COc1cccc(C(=O)Nc2c3c(nn2-c2ccc([N+](=O)[O-])cc2)CS(=O)(=O)C3)c1OC	0	0
CC(=O)N1CCN(c2nc(C)nc(C)c2Cc2ccc(C)cc2)CC1	0	0
O=C(NCC(c1ccsc1)N1CCOCC1)Nc1ccc2c(c1)OCO2 (stereo unspecified)	0	0
CC1CCCCN1c1nc(-c2ccccc2O)nc2ccccc12 (stereo unspecified)	0	0
Cc1ccc(-n2cnc3cc(C(=O)O)ccc32)cc1Cl	0	0
COc1ccc(S(=O)(=O)N=C2C=C(C(C)C)C(=O)C=C2C)cc1	0	0
CCc1ccc(OCC(=O)Nc2cc(-c3nc4ncccc4o3)ccc2Cl)cc1	0	0
Cc1cc[n+](C2C(c3ccc([N+](=O)[O-])cc3)C(C#N)=C(S)NC2(O)C2CC2)cc1 (stereo unspecified)	0	58
O=C1CN(C(=O)C2CC2)C(c2ccccc2)c2cc(Br)ccc2N1 (stereo unspecified)	0	0
O=C(O)C(O)Cc1ccc(O)c(O)c1 (stereo unspecified)	84.3	-
COc1ccc2nc3sc(C(=O)O)cc3cc2c1	0	0
COc1ccc(C(=O)N2C=NN(C)C23SC(C(C)=O)=NN3c2ccccc2)cc1 (stereo unspecified)	0	0
CC(C)C(=O)NCc1csc(C2CCN(C(=O)c3cccc(Cl)c3)CC2)n1	0	0
COc1ccccc1C=C1Oc2c(ccc3c2CN(c2ccc4c(c2)OCCO4)CO3)C1=O	0	0
COc1ccc(NC(=O)CN(c2cccc([N+](=O)[O-])c2)S(C)(=O)=O)cc1Cl	65	0
O=C(c1ccc(C(F)(F)F)cc1)N1CCC(Cc2nnc(-c3ccccc3)o2)CC1	0	57
CCOc1ccc(NC(=O)C(=O)Nc2cc(C)ccc2OC)cc1	0	0
C[C@@]12CCC=C[C@H]1[C@H](c1cccc(Br)c1)N(Cc1ccccc1)C2=O	0	0
CN1C(=O)Cc2ccccc2C1C(=O)NCc1ccco1 (stereo unspecified)	0	0
CC(C)(C)N=C1Nc2ccccc2CNC12CCN(C(=O)Cc1ccsc1)C2 (stereo unspecified)	0	62
CCCNC(=O)c1sc2c(Cl)c(OC)ccc2c1Cl	0	100
O=C(Nc1nc(NC(=O)c2ccccc2)n(-c2ccccc2)n1)c1ccccc1	0	89
SMILES	Pf apPOL inh	mHTT CaM bind
Cc1cc(-c2nnc(NC(=O)c3ccc4c(c3)OCCO4)o2)c(C)o1	0	0
Cc1cc(Nc2ccc(C(N)=O)cc2)n2nc(C)c(-c3ccccc3)c2n1	0	74
O=C(O)C1C2CCC(O2)C1C(=O)NCc1ccc2c(c1)OCO2 (stereo unspecified)	0	0
Cn1cc2c3c(cccc31)CN(C(=O)Cc1ccc(Cl)cc1)CC2	0	0
Cc1ccccc1NC(=O)Cc1nc(-c2ccccn2)n[nH]1	0	100
COc1ccc(C2=CC(c3ccc(OC)cc3OC)n3ncnc3N2)cc1 (stereo unspecified)	0	0
O=C(NCCNc1ccc(Nc2ccccn2)nn1)Nc1ccc(F)c(Cl)c1	0	100
O=C(Nc1ccc(N2CCCC2)cc1)c1ccccc1[N+](=O)[O-]	0	84
CS(=O)(=O)NCCSCc1ccc(Cl)c(Cl)c1	0	0
CCCC(=O)NC(c1ccc(C(C)C)cc1)c1cc([N+](=O)[O-])c2cccnc2c1O (stereo unspecified)	0	51
O=C(NCCCS(=O)(=O)N1CCN(c2ccccc2F)CC1)C1CCCCC1	0	0
CN1CCC(C=Cc2cccs2)=N1	0	-
COc1ccc(C(CCN2CCCC(C)C2)c2c(OC)cc(OC)c3c(-c4ccccc4)cc(=O)oc23)cc1 (stereo unspecified)	0	100
COc1nn(C)cc1C(=O)N1CCC(c2nnc(-c3ccco3)o2)CC1	0	0
Cc1cc(Br)c(S(=O)(=O)N2CCN(c3ccccc3)CC2)cc1C	0	0
CCCn1c(C2CCN(C(=O)Nc3cccc(F)c3)C2)nc2cccnc21 (stereo unspecified)	0	0
Cc1ccc(C(c2ccc(C)o2)c2cccc([N+](=O)[O-])c2O)o1	0	79.0
O=C(Cc1nc(-c2cccnc2)n[nH]1)Nc1ccc(F)cc1	0	0
COc1ccc(OC)c2[nH]c(=O)c(CCNC(=O)c3c(F)cccc3F)cc12	0	0
COc1ccc(S(=O)(=O)N=C2C=C(Nc3ccccc3)C(=O)c3ccccc32)cc1	0	88.0
NC(=O)C1CCN(CC(=O)N2N=C(c3ccc(F)cc3)CC2c2ccccc2)CC1 (stereo unspecified)	0	0
c1ccc(-c2nc3cc(-c4noc(-c5cccnc5)n4)ccc3o2)cc1	0	0
O=C(CSc1ccc(F)cc1)Nc1nnc(C2CC(=O)N(c3ccccc3)C2)o1 (stereo unspecified)	0	0
COc1cc(C(CCN2CCCCC2)c2c(OC)cc(OC)c3c2OC(=O)CC3c2ccc(N(C)C)cc2)cc(OC)c1OC (stereo unspecified)	0	78
